Bioassay records: PubChem, The Scripps Research Institute Molecular Screening Center
TEAD-YAP inh: TEAD-YAP interaction inhibition, primary screen, TEAD-YAP interaction inhibitor project, luminescence, HEK-TIYL cells; TEAD-Gal4/YAP UAS-luciferase luminescence; inhibition, % at 9.12 µM; hit rate 1.4% among 640,000; AID 1259422, 2018; in the data active = inhibition above about 32%;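 note: 0% = median of test compound wells and 100% = reference inhibitor wells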
GPR151 activ: activators of human GPR151, primary screen, cell-based, PathHunter beta-arrestin, luminescence; PathHunter beta-arrestin GPR151 cells; activation, % at 11.2 µM; hit rate 1% among 650,000; AID 1508602, 2020; in the data active = activation above about 4.9%;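 note: 0% = median of compound wells and 100% = cells with positive control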
Target sequence (Q8TDV0 whole entry, looked up): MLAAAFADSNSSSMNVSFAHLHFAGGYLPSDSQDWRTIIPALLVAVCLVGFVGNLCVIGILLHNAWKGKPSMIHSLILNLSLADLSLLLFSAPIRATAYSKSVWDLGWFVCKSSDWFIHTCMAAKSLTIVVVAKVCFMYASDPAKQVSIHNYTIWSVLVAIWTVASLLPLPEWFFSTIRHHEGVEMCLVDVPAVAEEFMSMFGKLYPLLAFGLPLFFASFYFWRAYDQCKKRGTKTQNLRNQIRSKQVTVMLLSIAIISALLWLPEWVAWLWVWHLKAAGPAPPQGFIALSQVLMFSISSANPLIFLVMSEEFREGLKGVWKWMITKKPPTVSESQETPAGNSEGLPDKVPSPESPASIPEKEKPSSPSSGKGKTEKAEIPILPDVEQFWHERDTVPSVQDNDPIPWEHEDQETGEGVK
MITF primary: MITF inhibitors, primary screen, biochemical, AlphaScreen, human. inhibition, % at 2.6 µM. AlphaScreen MITF homodimerization, bead proximity signal. hit rate 0.91% among 650,000. Microphthalmia-associated transcription factor (Homo sapiens), O75030; in the data active = inhibition above about 50%;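 note: 0% = vehicle wells with protein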
FBW7 activator: FBW7 E3 ligase activators, primary screen, biochemical, AlphaScreen, human | AlphaScreen FBW7–phospho-cyclin E peptide binding, activator screen | normalized activity (activation), % at 26.1 µM | hit rate 0.13% among 650,000; in the data active = normalized activity above about 1.9%;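 note: purified mutant Fbw7 with reduced substrate affinity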
Numbers without * were called inactive; ! = not confirmed by another sample. A selection: hits, their analogues and other compounds. The true share with any hit is near 3.5%.

SMILES	TEAD-YAP inh	GPR151 activ	MITF primary	FBW7 activator
CN(Cc1cc(Br)c(O)c2ncccc12)C1CCCCC1	86.5*	1.9	79.2*	-0.6
COc1cc(Nc2cc(C)nc(Nc3cccc(N(C)C)c3)n2)cc(OC)c1OC	48.0*	0.5	-8.3	-0.3
Oc1ccc(-c2cnc3ccc(NCc4ccc(F)cc4)nn23)cc1	40.2*	0.4	-18.0	-0.1
O=C(Cn1cc(C(=O)c2ccc(F)cc2)c(=O)c2ccccc21)Nc1ccc2c(c1)OCO2	-6.1	-0.5	2.2	-0.1
Oc1ccccc1-c1cc(-c2ccc(F)cc2)no1	-21.7	-3.6	7.1	0.1
Cc1cccnc1NC(=O)CN(C)S(=O)(=O)c1cc2c(cc1Cl)NC(=O)CO2	-13.1	4.2	-1.0	0.1
Cc1ccc2cc3c(nc2c1C)OC(C)C(=O)N(Cc1cccnc1)C3 (configuration not stated)	33.7*	-1.5	10.5	0.1
O=C(O)C/C(=C\c1ccc(N2CCOCC2)cc1)c1nc2ccccc2s1	75.0*	-0.9	-4.2	-0.1
O=c1oc2ccccc2cc1-c1cn(-c2ccc(F)cc2)c(=S)[nH]1	71.8*	-0.6	-10.7	-0.1
CCOC(=O)c1c(NC(=O)CSc2nnc(CNC(=O)c3cccs3)n2C2CCCCC2)sc2c1CCC2	-1.6	-0.1	1.8	-0.1
COC(=O)c1ccc(N2CCCC2)c(NS(=O)(=O)c2ccc(C)cc2)c1	40.9*	-1.1	6.5	0.6
CCc1ccccc1NC(=O)CN(C)S(=O)(=O)c1cnc[nH]1	4.7	-0.1	13.0	1.1
Oc1c(C(Nc2cccc(Cl)c2)c2ccccn2)ccc2cccnc12 (configuration not stated)	62.3*	-0.7	45.0	-0.2
CCC(=O)NC(c1ccc(C(C)C)cc1)c1cc([N+](=O)[O-])c2cccnc2c1O (configuration not stated)	-0.5	1.8	9.8	-0.7
COc1ccc(OC)c([C@@H]2Nc3ccc(C(=O)O)cc3[C@@H]3C=CC[C@@H]32)c1	-6.5	-1.1	30.7	-0.1
CCC(CO)Nc1ccc2ncc(-c3cccc(CO)c3)n2n1 (configuration not stated)	48.0*	-0.3	-13.9	-0.1
CC1(C)Cc2ccccc2/C(=C/C(=O)Nc2ccc(Cl)cc2)N1	-1.9	-0.9	5.4	0.1
Cn1c(-c2ccccc2)cn2cc(-c3ccccc3)nc12	100.0*	-2.3	-9.3	-0.1
Nc1cccc2c1C(=O)N(C(=O)c1cccc([N+](=O)[O-])c1)C2=O	6.3	0.3	9.4	0.2
Cc1cccc(Nc2nc(NCc3ccco3)c3ccccc3n2)c1	60.0*	-0.1	-0.7	-0.1
O=[N+]([O-])c1ccc(Cc2nnc(-c3ccccc3Cl)o2)cc1	27.0	0.7	-0.4	-0.3
O=C(/C=C/c1ccco1)N1CCN(c2ccc(-c3cccnc3)nn2)CC1	1.0	-1.6	17.8	0.3
O=C(Nc1cccc(F)c1)c1nccnc1CO	-2.0	-2.8	5.3	0.0
COCC(C)n1c(C)cc(C(=O)COC(=O)c2cccn2C)c1C (configuration not stated)	66.8*	-1.7	11.1	-0.2
O=C1NC(=Nc2ccccc2)S/C1=C/c1ccc(O)c(O)c1	47.1*	0.4	19.7	-0.2
SMILES	TEAD-YAP inh	GPR151 activ	MITF primary	FBW7 activator
O=P1(Nc2ccc(Br)cc2)C=C(c2ccccc2)OC(c2ccccc2)=C1	-3.4	-0.5	8.4	0.1
CC(=O)Oc1ccc(C(=O)O)cc1	-4.9	0.2	0.8	0.0
Fc1ccccc1CN1CCN(C2CCN(Cc3ccccc3)CC2)CC1	-1.0	2.5	7.0	0.0
CCOC(=O)C1=C(C)NC2=C(C(=O)CC(c3cccs3)C2)C1c1cccs1 (configuration not stated)	51.2*!	-0.7	-1.3	-0.1
COC(=O)Nc1ccc(SCC(=O)c2ccccc2)cc1	-2.2	1.9	2.6	0.2
Cn1c(SCC(=O)NCc2ccccc2)nnc1-c1ccccc1	-2.8	0.2	-3.4	-0.1
CC(C)CNC(=O)C(=O)N/N=C/c1ccc(Cl)c(Cl)c1	0.2	-0.4	10.4	0.3
COc1cccc(C(=O)N2CCN3C(=O)[C@H](CC(C)C)NC(=O)[C@H]3C2)c1	12.7	-0.3	6.1	0.1
COCc1c(C#N)c(Sc2nnc(N)s2)nc(C)c1[N+](=O)[O-]	-8.1	-1.7	55.4*	0.0
COc1ccc2oc(=O)c(C(=O)NCCN3CCOCC3)cc2c1	-4.3	-0.1	21.9	0.0
COc1cc(C(=O)N2N=C(c3ccccc3)CC2c2ccccc2)cc(OC)c1OC (configuration not stated)	53.3*	0.2	-1.3	-0.2
COc1ccc(S(=O)(=O)OCC(F)(F)[N+](=O)[O-])cc1Br	44.1*	1.2	-0.8	-0.1
c1cn(-c2ccc(Nc3nccc(Nc4ccc5c(c4)OCO5)n3)cc2)cn1	36.3*	1.6	9.8	-0.1
Cc1ccc(N=Cc2ccc(O)c(O)c2O)cc1F	10.4	-0.6	69.0*	-0.2
C[C@H](NC(=O)c1cc2ccccc2s1)c1nc(-c2ccncc2)n[nH]1	9.1	-1.3	10.4	0.0
COCC(C)NS(=O)(=O)c1cc2c3c(c1)CC(=O)N3CCC2 (configuration not stated)	0.7	0.1	-24.7	-0.1
O=C(c1cc2c(ccc3ccccc32)oc1=O)N1CCCC1	-3.0	-0.3	2.0	3.2*
O=C(CSc1cn(CCNC(=O)c2ccc(F)cc2)c2ccccc12)NCC1CCCO1 (configuration not stated)	10.2	-0.6	5.9	-0.1
CC(=O)Nc1ccc(Nc2nc(N3CCN(Cc4ccc5c(c4)OCO5)CC3)nc3c2ncn3CCN2CCCC2=O)cc1	5.5	-1.0	8.9	0.1
NC(C(=O)Nc1ccc(-c2ncnc3[nH]ccc23)cc1)c1ccc(Cl)cc1 (configuration not stated)	57.5*	-0.1	16.9	0.1
COc1ccccc1OCCCOc1ccc(/C=C2/C(=N)N3C=CSC3=NC2=O)cc1	19.6	-1.0	9.7	0.1
O=C(Nc1nc2ccc(NC(=O)C34CC5CC(CC(C5)C3)C4)cc2s1)C1CCCCC1	52.7*	-1.6	20.9	0.3
CC(=O)N(C1=C(NCCO)C(=O)c2ccccc2C1=O)c1cccc(Br)c1	86.5*	-4.0	0.1	0.0
Cc1cc(NC(=O)c2ccccc2Cl)ccc1O	82.7*	-3.6	-22.9	0.0
COc1ccccc1CNC(=O)c1ccc(CNc2c(N3CCCCC3)c(=O)c2=O)cc1	6.5	1.5	-6.4	-0.1
O=C(NCc1ccco1)c1ccc2nc3ccccc3c(=O)n2c1	12.3	0.0	-14.0	-0.2
COc1cc(C2C3=C(Nc4ncnn42)c2ccccc2OC3c2cccs2)cc(OC)c1OC (configuration not stated)	2.7	-0.1	-7.8	-0.2
O=C(O)c1cc(NC(=O)c2ccc(N3C(=O)c4ccc([N+](=O)[O-])cc4C3=O)cc2)cc(C(=O)O)c1	-7.8	-1.2	10.8	0.2
